The record followed here is PubChem BioAssay AID894 (National Center for Advancing Translational Sciences (NCATS), 2007).

Out of some 150,000 compounds screened, about 6,500 (4.3%) were called active. Roughly 12% stayed inconclusive and do not appear here. The list comes from a sample in which actives are over-represented; it also holds similar structures and randomly drawn compounds. Unmarked numbers belong to inactive results. The call rests on the fitted dose curve; in most records, active means well fitted inhibition curve with a large enough effect (not every such curve was filed as active); inconclusive means small, poorly fitted or top-dose-only effect, or another doubt; inactive means no such curve, though single readings can be large or run the other way.
On the % scale 0 is the no-effect control and ±100 the full control effect; potency means the concentration at half of the fitted maximal effect.

Sequence of 15-hydroxyprostaglandin dehydrogenase [NAD(+)] (Homo sapiens) (P15428 whole entry, looked up): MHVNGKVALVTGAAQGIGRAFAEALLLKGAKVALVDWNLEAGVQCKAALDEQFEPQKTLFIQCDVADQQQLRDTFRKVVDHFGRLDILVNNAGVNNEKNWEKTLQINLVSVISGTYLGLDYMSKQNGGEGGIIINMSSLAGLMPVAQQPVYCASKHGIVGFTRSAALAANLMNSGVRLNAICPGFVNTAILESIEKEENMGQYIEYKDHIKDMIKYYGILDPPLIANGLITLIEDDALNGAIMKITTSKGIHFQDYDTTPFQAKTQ

This test has as its target 15-hydroxyprostaglandin dehydrogenase [NAD(+)] (Homo sapiens) (UniProt P15428). Kind of test: qHTS Assay for Inhibitors of HPGD (15-Hydroxyprostaglandin Dehydrogenase). The following applies: purified HPGD, NADH fluorescence kinetic, PGE2 substrate; activity change, negative = inhibition: hits give low values. In outline: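 20 nM HPGD preincubated 15 min at room temperature with compound in 50 mM Tris-HCl pH 8, 0.01% Tween 20. Started with 1 mM NAD+ and 30 uM prostaglandin E2; NADH fluorescence (360/450 nm) read 5 times over 30-s intervals, last minus first.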
For orientation: qHTS replaces the single test concentration by a dilution series.
Consider `Cc1cc(SCC(=O)NCCN2C(=O)CSC2=O)nc2ccccc12`, for which the activity change, negative = inhibition is -24.5%.

In the case of `O=C(CSc1ncnc2scc(-c3ccccc3)c12)NCc1ccc2c(c1)OCO2`, the activity change, negative = inhibition is -13.5%.

Consider `Cc1ccc(O)c(-c2cc(C(=O)Nc3c(C)n(C)n(-c4ccccc4)c3=O)[nH]n2)c1`, for which the Potency is 20 µM (active).

As for `Cc1c(Cl)cccc1NC(=S)NCc1ccc2c(c1)OCO2`, the activity change, negative = inhibition was -5.45%.

`C/C(=N\NS(=O)(=O)c1ccc(Cl)cc1)c1ccc(NC(=O)c2ccco2)cc1`: the activity change, negative = inhibition is -18.3%.

`COc1ccc(NS(=O)(=O)c2ccc(NC(=S)NC(=O)CC(C)C)cc2)cc1`: the activity change, negative = inhibition was -14.4%.

As for `Clc1ccc(C2=CSC3=Nc4cccc5cccc(c45)N23)cc1`, the Potency is 7.94 µM (active).

On to `COc1ccc(-c2[nH]ncc2/C=N/NC(=O)c2cc(Br)ccc2O)c(OC)c1`, for which the activity change, negative = inhibition was -16.3%.

`CCC1(C(=O)c2ccccc2)C(c2cccc([N+](=O)[O-])c2)C1(C(=O)OC)C(=O)OC` (stereo unspecified): the activity change, negative = inhibition is -4.68%.

Take `COc1ccc(S(=O)(=O)N2CCCCC2)cc1Br`: the activity change, negative = inhibition is -1.54%.

As to `Cc1nc2ccccc2cc1C(=O)N/N=C/c1ccc([N+](=O)[O-])cc1`, the activity change, negative = inhibition is -5.88%.

Regarding `Cc1ccc(NC(=S)NC(=O)/C=C/c2ccc(Cl)cc2)cc1`, the activity change, negative = inhibition is -18.9%.

Take `CC1CCN(c2ccc(C(=O)Nc3nnc(C4CC4)s3)cc2[N+](=O)[O-])CC1`: the activity change, negative = inhibition was -7.37%.

In the case of `O=C(CCN1C(=O)c2ccccc2C1=O)NNC(=O)c1ccc(Cl)cc1Cl`, the activity change, negative = inhibition was -7.71%.

On to `COCCn1c(=O)[nH]c(=O)c2cc(C(=O)c3cc(OC)ccc3O)cnc21`, for which the Potency is 25.1 µM (active).

With `O=C(O)c1ccc2c(c1)C(=O)N(NC(=O)c1ccc(O)cc1)C2=O`, the activity change, negative = inhibition is -11%.

As to `Cc1ccc2sc(NNC(=O)c3ccc4c(c3)OCCO4)nc2c1C`, the Potency was 11.2 µM (active).

With `COCCNC(=O)c1ccccc1NS(=O)(=O)c1ccc(C)c([N+](=O)[O-])c1`, the activity change, negative = inhibition is 1.9%.

In the case of `CCCC/S(C)=N/S(=O)(=O)c1ccc(C)cc1` (stereo unspecified), the activity change, negative = inhibition was 1.3%.

Regarding `O=C(CSc1n[nH]c(-c2cccnc2)n1)Nc1ccnc2ccccc12`, the Potency is 15.8 µM (active).

With `CCCCC/C=C\C/C=C\CCCCCCCCCC(N)=O`, the activity change, negative = inhibition was -6.01%.

Regarding `O=C(O)c1ccc(/C=N/NC(=O)c2ccc(Br)cc2)cc1`, the activity change, negative = inhibition is -2.06%.

With `O=C(CN1CCN(c2ccc(Cl)cc2)CC1)N1CCCC1`, the activity change, negative = inhibition is -1.51%.

`Cc1ccccc1OCC(=O)Nc1nc(C)c(C(=O)N(C)C)s1`: the activity change, negative = inhibition is -1.51%.

Consider `Cc1nc2nc(SCC(=O)NCc3ccco3)nn2c(C)c1Cc1ccccc1`, for which the Potency was 22.4 µM (active).

On to `Nc1nc(SCC(=O)NCCN2CCOCC2)nc2sc3c(c12)CCC3`, for which the activity change, negative = inhibition is -10.4%.

As for `Cc1ccc(-c2csc3nnc(SCC(=O)NCc4ccco4)n23)cc1`, the activity change, negative = inhibition was -10.8%.

`CCOc1cc(-c2noc(CCC(=O)N3CCOCC3)n2)ccc1OC`: the activity change, negative = inhibition is -8.81%.

In the case of `O=S(=O)(NCC1CCCO1)c1cnc(Cl)c(Cl)c1` (stereo unspecified), the activity change, negative = inhibition is -16.1%.

In the case of `O=C(CNS(=O)(=O)c1ccc(Br)s1)NCc1ccc2c(c1)OCO2`, the activity change, negative = inhibition is -7.58%.

Take `O=C1c2ccccc2C(O)N1Cc1ccccc1` (stereo unspecified): the activity change, negative = inhibition was -28.7%.

Turning to `O=C(NCC1CCCO1)C(C(=O)c1ccccc1)n1cc(Cl)ccc1=O` (stereo unspecified), the activity change, negative = inhibition is -7.62%.

As to `COC(=O)c1cn(-c2ccccc2)nc1-c1cccnc1`, the activity change, negative = inhibition is -1.05%.

Turning to `CCc1c(C)nc(N2CCN(Cc3ccccc3)CC2)[nH]c1=O`, the activity change, negative = inhibition was -6.13%.

Take `Nc1nc(SCCOc2ccccc2)n[nH]1`: the activity change, negative = inhibition is -1.6%.

Regarding `Cn1c(NC(=O)c2ccc3c(c2)OCO3)cc(=O)n(C)c1=O`, the activity change, negative = inhibition was -14.1%.

For `O=[n+]1c2c(n([O-])c3cc(Br)ccc31)CCC2`, the Potency is 11.2 µM (active).

For the compound `O=C(O)c1cccc(N2C(=O)Nc3ccccc3N2O)c1`, the activity change, negative = inhibition is -2.37%.

With `COc1ccc(N2C(=O)CNC2=S)cc1`, the activity change, negative = inhibition was -14.3%.

For `CCCCS(=O)(=O)N1C2=NC(C(=O)OC)=C(C(=O)OC)[C@@H]3N(Cc4ccccc4)c4ccccc4[C@]23C[C@H]1C(=O)OC`, the activity change, negative = inhibition was -6.02%.

Take `Cc1cccn2c(=O)c(/C=C(\C#N)S(=O)(=O)c3ccc(Cl)cc3)c(N3CCC(C(N)=O)CC3)nc12`: the Potency was 15.8 µM (active).

Consider `O=C(NCc1ccccn1)c1cc(-c2ccccc2Cl)on1`, for which the Potency is 14.1 µM (active).

As for `Cc1nn(-c2ccccc2)c(-n2cccc2)c1C(=O)O`, the activity change, negative = inhibition was -6.97%.

Take `CCOC(=O)c1c(NC(=O)CSc2nnc(CN3CCOCC3)n2C)sc2c1CCCC2`: the activity change, negative = inhibition was -2.63%.

For the compound `O=C(/C=C/c1ccc(F)cc1)Nc1cccc(S(=O)(=O)Nc2cccc(C(F)(F)F)c2)c1`, the activity change, negative = inhibition was -7.72%.

With `CC(Cc1cccs1)NC(=O)NC1CCCCC1` (stereo unspecified), the activity change, negative = inhibition is -17.9%.

For the compound `COC(=O)/C(=C1\Oc2ccc(C(C)(C)C)cc2S1)C(F)(F)F`, the activity change, negative = inhibition was -12.2%.

Turning to `Cc1ccc(S(=O)(=O)C2C(=O)NC3(C)CC2c2ccccc2O3)cc1` (stereo unspecified), the activity change, negative = inhibition was -19.6%.

For the compound `O=C(C1CC1)N1CCN=C1SCc1ccc(Cl)cc1`, the activity change, negative = inhibition is -17.7%.

For the compound `Cc1ccc(CCCOC(=O)C[N+]2(C)CCCC2)cc1`, the activity change, negative = inhibition is -8.3%.

As to `CCOC(=O)c1cccnc1NC(=O)c1ccncc1`, the activity change, negative = inhibition is -2.52%.
